Laboratory results: PubChem BioAssay AID743279 (National Center for Advancing Translational Sciences (NCATS), 2014)
In all, about 360,000 compounds went through this assay and about 17,000 (4.7%) were called active. Not shown: some 5% with an inconclusive outcome. Rule as the data show it: active = activity change below about -50%; inconclusive = mostly about -30% to -49%; inactive = weaker than that. The full list was thinned out, with actives kept by preference.

Experiment: qHTS for Inhibitors of Inflammasome Signaling: IL-1-beta AlphaLISA Primary Screen
Conditions: THP-1 LPS/ATP IL-1B secretion, 16 h; at 57.5 µM, stronger effect = lower value
Outline: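 Secreted IL-1B measured by AlphaLISA bead assay after 16 h compound exposure of THP-1 cells; compounds (final up to 57.5 uM) added 1 h before LPS (250 ng/mL) and ATP (1.25 mM) stimulation; lower signal means less secretion.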
% is scaled to controls: 0 for no effect and ±100 for the full control effect.

Compound	activity change
CCOC(=O)CC(=O)CSc1nc(-c2ccccc2)cc(-c2ccc(Cl)cc2)c1C#N	6.24% (inactive)
O=C(O)c1ccc2c(=O)n3c(nc2c1)/C(=C/c1ccc(Cl)c([N+](=O)[O-])c1)CC3	-64.3% (active)
CC(=O)NCCNC(=O)c1cc(-c2cccc3ccccc23)nc2ccccc12	0.0656% (inactive)
O=C(COc1ccc(Cl)cc1)N1CCN(c2cccc(C(F)(F)F)c2)CC1	-4.57% (inactive)
CCC(C)C(=O)Nc1cc([N+](=O)[O-])ccc1Cl (stereo not given)	4.95% (inactive)
COC(C)(C)[C@]12CC(O)(C(C)C)ON1[C@H]1CCCCC1N2O (stereo not given in full)	8.62% (inactive)
OCC1(Cc2ccccc2C(F)(F)F)CCN(Cc2ccncc2)CC1	21.9% (inactive)
C=CS(=O)c1sc(Cl)c(N2CCOCC2)c1[N+](=O)[O-] (stereo not given)	-104% (active)
Cc1ccc(/C=C2\CCn3c2nc2cc(C(=O)O)ccc2c3=O)c(C)c1	12.5% (inactive)
CSc1ccc(CNC(=O)C2(C)CCCN2C)cc1 (stereo not given)	-5.74% (inactive)
O=C(OCc1ccc(-c2ccccc2)cc1)c1cccc(O)c1	-71.1% (active)
COc1ccc(C(=O)C2CCCN(Cc3ccc4nonc4c3)C2)c(C)c1 (stereo not given)	-3.49% (inactive)
CCN(c1ccccc1)S(=O)(=O)c1cc(C(=O)NCc2ccccn2)ccc1C	-10.4% (inactive)
Cc1nc2nc3c(cn2n1)C(=O)CC(c1ccccc1)C3 (stereo not given)	20.9% (inactive)
O=c1c2ccccc2oc2nc(C3CCCCC3)n(Cc3ccco3)c(=O)c12	-16.6% (inactive)
COCCNC(=O)CSc1nc(N)c(NC(=O)c2ccco2)c(=O)[nH]1	0.73% (inactive)
CC1(C)C2CCC1(C)C(OC(=O)c1ccc(O)cc1)C2 (stereo not given)	9.54% (inactive)
CNC(=O)/C(C#N)=C/c1c(F)cccc1Cl	-84.3% (active)
COc1cccc(/C=C2/SC(=S)N(CC(=O)NC3C=CS(=O)(=O)C3)C2=O)c1 (stereo not given)	-11% (inactive)
COc1ccc(C=C2CCC3C(CCCC34OCCO4)C2=O)cc1 (stereo not given)	-24.6% (inactive)
Cc1ccc(S(=O)(=O)N2CCN(C(=O)COC(=O)/C=C/c3cccc(Cl)c3)CC2)c(C)c1	23.3% (inactive)
O=C(O)c1ccccc1-c1cccc2nncn12	-10.3% (inactive)
Cc1ccc(N2CCN(c3ccc(C)cc3)C2c2ccccn2)cc1	-6.85% (inactive)
COc1ccc(Oc2c(Cl)cnn(-c3ccccc3)c2=O)cc1	-118% (active)

Compound	activity change
COc1ccc(-c2cc(NC=O)c3ncc(-c4ccccc4)n3c2)cc1OC	-59.3% (active)
COc1ccc(NC(=O)C2(C)Cc3c(-c4cccc(NC(C)=O)c4)ccnc3O2)cc1 (stereo not given)	48.5% (inactive)
Cc1cccc(NC(=O)c2nc[nH]c2C(=O)NCC(=O)OCc2ccccc2)c1	5.22% (inactive)
Clc1cccc(Cc2c(-c3cccc(Cl)c3)nc3ccc(Cl)cn23)c1	64.9% (inactive)
Cc1ccc(C)c(NC(=S)NNC(=S)Nc2ccc(C(C)C)cc2)c1	-52.5% (active)
COCCCNC(=O)CNC(=S)N(Cc1cc(OC)c(OC)c(OC)c1)C1CCCC1	7.84% (inactive)
COc1ccc(NC(=O)C2Cc3c(-c4ccc5c(c4)OCO5)ccnc3O2)cn1 (stereo not given)	22.6% (inactive)
CCOC(=O)c1c(NC(=O)CCl)sc(C(=O)N(CC)CC)c1C	-99.1% (active)
CN(C)C(CNC(=O)c1ccc(OCc2cn3ccccc3n2)cc1)c1ccco1 (stereo not given)	3.62% (inactive)
CC1=C(C(=O)N(C(C)C)C(C)C)CC(CC(=O)NCCCCc2ccccc2)C(=O)N1CCC1=CCCCC1 (stereo not given)	-59% (active)
CCC(c1nnnn1Cc1ccccc1)N(Cc1cc2cc(OC)ccc2[nH]c1=O)CC1CCCO1 (stereo not given)	0% (inactive)
CC(C)c1ccc(N2CC(C(=O)Nc3nccs3)CC2=O)cc1 (stereo not given)	-0.66% (inactive)
NS(=O)(=O)c1ccc(CCNS(=O)(=O)c2cccc3cccnc23)cc1	7.82% (inactive)
COc1ccccc1NC(=O)C[n+]1ccccc1	33.7% (inactive)
CCN(CC)CCNC(=O)c1ccc(NS(=O)(=O)c2ccc3c(c2)OCCO3)cc1	-6.92% (inactive)
Cc1onc(-c2ccccc2Cl)c1C(=O)OCC(=O)c1ccccc1	-25.9% (inactive)
CC(=O)COc1ccc2c(-c3ccccc3)cc(=O)oc2c1	-27.2% (inactive)
Cc1nn(CCOc2ccccc2)c(=O)n1-c1ccccc1F	-5.73% (inactive)
COCCNC(=O)c1cc2c(Br)ccc(Br)c2nc1N	-2.49% (inactive)
O=C(Cc1ccc(F)cc1)N1CCN=C1SCc1cccc([N+](=O)[O-])c1	26.2% (inactive)
Cc1nc2c(OCC(=O)C(C)(C)C)cccn2c1N(C)Cc1cccs1	-25.2% (inactive)
COc1ccc(CS(=O)/C(Cl)=C(/Cl)C(=O)Nc2ccc(OC)nc2)cc1 (stereo not given)	-105% (active)
Cc1c(NC(=O)CSc2cccc3cccnc23)c(=O)n(-c2ccccc2)n1C	-96.5% (active)
N#Cc1ccc(-c2ccc3nccn3c2)cc1	13.1% (inactive)

Compound	activity change
O=C(Nc1ccccc1)OCc1cn(-c2ccc(Cl)cc2)nn1	33.8% (inactive)
Cc1cccc(OCC(=O)Nc2ccc(NC(=O)c3ccco3)c(C)c2)c1	-0.614% (inactive)
CC(C)(C)Cc1c(C2CCCCC2)nc2ccc(Br)cn12	28.2% (inactive)
O=C(NCCN1CCOCC1)Nc1cccc(Cl)c1	2.78% (inactive)
CCOC(=O)Nc1sc(C(=O)N(C)C)c(C)c1C(=O)OCC	20.1% (inactive)
COC(=O)c1ccc(N2CCOCC2)c(NC(=O)c2ccc3c(c2)OCCO3)c1	18.4% (inactive)
CC1CCCC(C)N1C(=O)COC(=O)c1ccccc1C(=O)c1ccccc1 (stereo not given)	-9.64% (inactive)
CCCCCC1CCC(c2nnc(SCC(C)=O)o2)CC1 (stereo not given)	0.218% (inactive)
CC(C)c1cccc(C(C)C)c1Nc1cn[nH]c1	-1.8% (inactive)
CCCCN(C=O)c1c(CC)nc2c(OCCC3CCCCC3)cccn12	-56.6% (active)
COc1ccc(/C=C2\CCc3ccccc3C2=O)c(OC)c1OC	-71% (active)
Cc1cc(Cl)ccc1OCCCC(=O)NCc1ccncc1	-6.96% (inactive)
O=S1(=O)CC(N2CCN(CCO)CC2)CN1Cc1cn(Cc2ccc(Cl)cc2)nn1 (stereo not given)	0% (inactive)
CCC(C)Sc1nc(C)nc2c1c(=O)n(C)c(=O)n2C (stereo not given)	11.7% (inactive)
COc1cc(OC)c(C(=O)NC2CCCCCC2)cc1OC	-59.1% (active)
CN=C1SC(C(=O)O)CC(=O)N1C (stereo not given)	0.415% (inactive)
COc1ccccc1C(=O)COC(=O)CNS(=O)(=O)c1ccc(NC(C)=O)cc1	9.71% (inactive)
O=S(=O)(c1ccccc1)c1nc(-c2ccccc2)oc1NCCCN1CCOCC1	inactive
O=C(c1ccccc1)c1ccc(C(=O)N2CCN(c3ccccc3)CC2)cc1	-8.14% (inactive)
COc1ccc2nc(-c3ccccn3)ccc2c1	19.8% (inactive)
COc1ccc(NC(=O)CSc2ncnc3[nH]ncc23)cc1	-51% (active)
Cc1ccc(CS(=O)Cc2ccc(C(=O)N3CCOCC3)o2)cc1 (stereo not given)	41.9% (inactive)
Cc1noc(C)c1COC(=O)c1cc2ccccc2cc1O	-1.49% (inactive)
Cc1ccc2cccc([N+](=O)[O-])c2n1	15% (inactive)

Compound	activity change
COc1cc(OC)c(C(=O)NNC(=O)c2ccc(NS(=O)(=O)c3cccs3)cc2)cc1OC	-0.853% (inactive)
CCN(CC(=O)NCCCN1CCOCC1)S(=O)(=O)c1cc(Cl)ccc1Cl	-11.7% (inactive)
CCOc1ccc(S(=O)(=O)N2CCN(C(=O)c3oc4ccccc4c3C)CC2)cc1	-12.6% (inactive)
COc1ccc(-c2cc(C(F)(F)F)nc(S(C)(=O)=O)n2)cc1OC	-105% (active)
CC1(C(=O)NS(=O)(=O)c2cccc(F)c2)CCN1C(=O)Cc1cc(F)ccc1F (stereo not given)	17.9% (inactive)
O=C1CC(c2ccccc2)C(=O)N2C(=O)CC(c3ccccc3)C(=O)N12 (stereo not given)	-11.1% (inactive)
C#CCOc1ccc(/C=C2/C(=O)ON=C2C)cc1OCC	-87.9% (active)
COc1ccc(NC(=O)N(C)C[C@H]2Oc3ncc(C#C[C@@H](C)O)cc3C(=O)N([C@H](C)CO)C[C@H]2C)cc1	-13.1% (inactive)
N#CC1(Nc2ccc3c4c(cccc24)CC3)CCCCC1	0% (inactive)
Cc1nc2ccccc2c(-c2ccccc2)c1C(=O)c1ccccc1	29.5% (inactive)
CC(=O)Nc1cccc(-c2cc(NC(C)=O)c3ncc(-c4ccccc4)n3c2)c1	12.6% (inactive)
CN(CCc1ccccc1)C(=O)c1cccc(NC(=O)Cc2cccc(NC(=O)C3CCCN(C(=O)C4CCC4)C3)c2)c1 (stereo not given)	-17.1% (inactive)
CC(=O)Nc1ccc(S(=O)(=O)Nc2ccc(N3CCCCC3)cc2)cc1	0% (inactive)
CC(C)C[C@H]1CNC(=O)C(=O)N1C[C@H]1CCCN1C[C@H](Cc1ccc(O)cc1)N1C[C@H](CC(C)C)N(CC2CCCCCC2)C(=O)C1=O	-60.7% (active)
COC(=O)[C@]12CCCCC=C1N(Cc1ccccc1)C(=O)[C@H](CC(=O)NCc1ccc(C)o1)C2	42.5% (inactive)
CCCNC(=O)C[C@@H]1CC[C@@H]2[C@H](COC[C@H](O)CN2C(=O)c2cc(Cl)cc(Cl)c2)O1	35% (inactive)
Cc1sc2nc(-c3ccccc3F)oc(=O)c2c1C	43.9% (inactive)
COCCn1cnc2c1c(=O)n(Cc1ccc(Br)cc1)c(=O)n2Cc1ccccc1	-61.2% (active)
CC(=O)Nc1ccc(CNc2nc(NCCN(C)C)nc3cc(-c4ccccc4)sc23)cc1	-108% (active)
COc1ccc(S(=O)(=O)N(C)C[C@@H]2Oc3ccc(NS(=O)(=O)c4cn(C)cn4)cc3C(=O)N([C@@H](C)CO)C[C@@H]2C)cc1	-3.54% (inactive)
Cc1cccc(NC(=S)N2CCC(C(=O)c3ccc(F)cc3)CC2)c1	-26.4% (inactive)
COc1ccc(CCNC(=O)CN2C(=O)COc3ccc(S(=O)(=O)N4CCCC4)cc32)cc1OC	-11.4% (inactive)
Cc1ccc(S(=O)(=O)N(C)c2nc3ccccc3n3c(C(C)C)nnc23)cc1	9.42% (inactive)
